Where “and” joins values, the source holds several entries; their conditions need not be identical. Equal entries are not always repeated. Among all 5,500 compounds or so, about 2,000 (36%) were called active. About 18% were inconclusive and are not listed. Rule as the data show it: active = normalized growth mostly below about 0.91 (no sharp cut-off); inconclusive = no clear call, values can overlap the other calls; inactive = mostly above about 0.92. The list shows a part of the results.
Assay: chemical genetic growth profiling, strain panel (AID 1159580);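 also: tested at 20 µM; growth read once vehicle control cultures reached saturation at 30 °C; 1 = growth at the plate median or of vehicle wells; lower values mean less growth of the strain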
Conditions: growth OD

Measured: normalized growth

NC(CP(=O)(O)O)C(=O)O (stereo not given)
inactive: S. cerevisiae deletion strains, locus YAL040C, strain CLN3, stronger effect = lower value 1.09 | S. cerevisiae deletion strains, locus YCL061C, strain MRC1 (second series), stronger effect = lower value 0.998 | S. cerevisiae deletion strains, locus YER002W, strain NOP16, stronger effect = lower value 1.03 | S. cerevisiae deletion strains, locus YNL153C, strain GIM3, stronger effect = lower value 1.04 | S. cerevisiae deletion strains, locus YNL175C, strain NOP13, stronger effect = lower value 1.01 | S. cerevisiae deletion strains, locus YNL197C, strain WHI3, stronger effect = lower value 1.01 | S. cerevisiae deletion strains, locus YNL224C, strain SQS1, stronger effect = lower value 1.01 | S. cerevisiae deletion strains, locus YOR083W, strain WHI5 (second series), stronger effect = lower value 1.01 | S. cerevisiae deletion strains, locus YPL055C, strain LGE1, stronger effect = lower value 1.02

O=C(O)C(O)C(O)C(O)C(O)C(=O)O (stereo not given)
inactive: S. cerevisiae deletion strains, locus YBR021W, strain FUR4, stronger effect = lower value 0.99 | S. cerevisiae deletion strains, locus YBR229C, strain ROT2, stronger effect = lower value 0.998 | S. cerevisiae deletion strains, locus YCL029C, strain bik1, stronger effect = lower value 0.982 | S. cerevisiae deletion strains, locus YDL035C, strain GPR1, stronger effect = lower value 1.04 | S. cerevisiae deletion strains, locus YDL074C, strain BRE1, stronger effect = lower value 1.04 | S. cerevisiae deletion strains, locus YDL101C, strain DUN1, stronger effect = lower value 0.988 | S. cerevisiae deletion strains, locus YDL185W, strain tfp1, stronger effect = lower value 1 | S. cerevisiae deletion strains, locus YDL192W, strain arf1, stronger effect = lower value 0.993 | S. cerevisiae deletion strains, locus YDR101C, strain arx1, stronger effect = lower value 0.983 | S. cerevisiae deletion strains, locus YDR150W, strain NUM1, stronger effect = lower value 1.02 | S. cerevisiae deletion strains, locus YDR162C, strain NBP2, stronger effect = lower value 1.01 | S. cerevisiae deletion strains, locus YDR318W, strain mcm21, stronger effect = lower value 1 | S. cerevisiae deletion strains, locus YDR388W, stronger effect = lower value 0.993 | S. cerevisiae deletion strains, locus YDR502C, strain sam2, stronger effect = lower value 0.991 | S. cerevisiae deletion strains, locus YEL061C, strain CIN8, stronger effect = lower value 1.06 | S. cerevisiae deletion strains, locus YER110C, stronger effect = lower value 0.982 | S. cerevisiae deletion strains, locus YER155C, strain BEM2, stronger effect = lower value 0.994 | S. cerevisiae deletion strains, locus YER167W, strain BCK2, stronger effect = lower value 1 | S. cerevisiae deletion strains, locus YGL078C, strain dbp3, stronger effect = lower value 0.994 | S. cerevisiae deletion strains, locus YGL086W, strain mad1, stronger effect = lower value 0.966 | S. cerevisiae deletion strains, locus YGL248W, strain PDE1, stronger effect = lower value 0.997 | S. cerevisiae deletion strains, locus YGR078C, strain PAC10, stronger effect = lower value 0.997 | S. cerevisiae deletion strains, locus YGR135W, strain pre9, stronger effect = lower value 0.991 | S. cerevisiae deletion strains, locus YGR229C, strain SMI1, stronger effect = lower value 1.03 | S. cerevisiae deletion strains, locus YGR252W, strain gcn5, stronger effect = lower value 1.04 | S. cerevisiae deletion strains, locus YHR030C, strain SLT2, stronger effect = lower value 1 and 0.993 | S. cerevisiae deletion strains, locus YHR079C, strain IRE1 (second series), stronger effect = lower value 0.99 | S. cerevisiae deletion strains, locus YHR079C, strain IRE1, stronger effect = lower value 1 | S. cerevisiae deletion strains, locus YHR094C, strain hxt1, stronger effect = lower value 0.989 | S. cerevisiae deletion strains, locus YHR129C, strain ARP1, stronger effect = lower value 1.01 | S. cerevisiae deletion strains, locus YHR200W, strain rpn10, stronger effect = lower value 0.983 | S. cerevisiae deletion strains, locus YIL066C, strain RNR3, stronger effect = lower value 0.985 | S. cerevisiae deletion strains, locus YIL073C, strain SPO22, stronger effect = lower value 1.01 | S. cerevisiae deletion strains, locus YIL125W, strain kgd1, stronger effect = lower value 0.984 | S. cerevisiae deletion strains, locus YIR030C, strain dcg1, stronger effect = lower value 0.986 | S. cerevisiae deletion strains, locus YJL095W, strain BCK1, stronger effect = lower value 1.02 and 0.995 | S. cerevisiae deletion strains, locus YJL134W, strain LCB3, stronger effect = lower value 1 | S. cerevisiae deletion strains, locus YJL168C, strain set2, stronger effect = lower value 0.988 | S. cerevisiae deletion strains, locus YJL187C, strain SWE1 (second series), stronger effect = lower value 0.996 | S. cerevisiae deletion strains, locus YJR043C, strain POL32, stronger effect = lower value 1.01 | S. cerevisiae deletion strains, locus YJR066W, strain TOR1, stronger effect = lower value 0.942 | S. cerevisiae deletion strains, locus YKL009W, strain mrt4, stronger effect = lower value 0.966 | S. cerevisiae deletion strains, locus YKL068W, stronger effect = lower value 0.998 | S. cerevisiae deletion strains, locus YKL085W, strain MDH1 (second series), stronger effect = lower value 0.983 | S. cerevisiae deletion strains, locus YKL085W, strain MDH1, stronger effect = lower value 0.983 | S. cerevisiae deletion strains, locus YKL190W, strain CNB1, stronger effect = lower value 1.03 | S. cerevisiae deletion strains, locus YKR001C, strain vps1, stronger effect = lower value 0.985 | S. cerevisiae deletion strains, locus YLR039C, strain RIC1, stronger effect = lower value 1.07 | S. cerevisiae deletion strains, locus YLR058C, strain SHM2, stronger effect = lower value 1 | S. cerevisiae deletion strains, locus YLR102C, strain apc9, stronger effect = lower value 0.99 | S. cerevisiae deletion strains, locus YLR113W, strain HOG1, stronger effect = lower value 0.995 | S. cerevisiae deletion strains, locus YLR262C, strain YPT6, stronger effect = lower value 1.14 | S. cerevisiae deletion strains, locus YLR268W, strain sec22, stronger effect = lower value 0.972 | S. cerevisiae deletion strains, locus YLR330W, strain CHS5, stronger effect = lower value 0.992 | S. cerevisiae deletion strains, locus YLR342W, strain FKS1 (second series), stronger effect = lower value 1 | S. cerevisiae deletion strains, locus YLR371W, strain rom2, stronger effect = lower value 0.977 | S. cerevisiae deletion strains, locus YLR418C, strain cdc73, stronger effect = lower value 0.993 | S. cerevisiae deletion strains, locus YML016C, strain PPZ1, stronger effect = lower value 0.982 | S. cerevisiae deletion strains, locus YML032C, strain rad52, stronger effect = lower value 1.02 | S. cerevisiae deletion strains, locus YML124C, strain tub3, stronger effect = lower value 0.985 | S. cerevisiae deletion strains, locus YMR078C, strain ctf18, stronger effect = lower value 0.983 | S. cerevisiae deletion strains, locus YMR223W, strain ubp8, stronger effect = lower value 1.01 | S. cerevisiae deletion strains, locus YMR263W, strain SAP30, stronger effect = lower value 1 | S. cerevisiae deletion strains, locus YMR307W, strain GAS1, stronger effect = lower value 1.1 | S. cerevisiae deletion strains, locus YNL067W, strain RPL9B, stronger effect = lower value 1 | S. cerevisiae deletion strains, locus YNL183C, strain NPR1, stronger effect = lower value 0.909 | S. cerevisiae deletion strains, locus YNL233W, strain BNI4, stronger effect = lower value 1 | S. cerevisiae deletion strains, locus YNL250W, strain rad50, stronger effect = lower value 0.972 | S. cerevisiae deletion strains, locus YNL271C, strain bni1, stronger effect = lower value 0.984 | S. cerevisiae deletion strains, locus YNL298W, strain CLA4, stronger effect = lower value 0.992 | S. cerevisiae deletion strains, locus YNL307C, strain MCK1, stronger effect = lower value 0.979 | S. cerevisiae deletion strains, locus YNL322C, strain KRE1, stronger effect = lower value 1 | S. cerevisiae deletion strains, locus YNR052C, strain pop2, stronger effect = lower value 1 | S. cerevisiae deletion strains, locus YOL006C, strain TOP1, stronger effect = lower value 0.989 | S. cerevisiae deletion strains, locus YOL012C, strain htz1 0.785 | S. cerevisiae deletion strains, locus YOL147C, strain pex11, stronger effect = lower value 0.991 | S. cerevisiae deletion strains, locus YOR061W, strain CKA2, stronger effect = lower value 0.997 | S. cerevisiae deletion strains, locus YOR069W, strain VPS5, stronger effect = lower value 1 | S. cerevisiae deletion strains, locus YOR136W, strain idh2, stronger effect = lower value 0.983 | S. cerevisiae deletion strains, locus YOR144C, strain elg1, stronger effect = lower value 0.982 | S. cerevisiae deletion strains, locus YOR184W, strain ser1, stronger effect = lower value 0.993 | S. cerevisiae deletion strains, locus YOR231W, strain MKK1, stronger effect = lower value 1.01 | S. cerevisiae deletion strains, locus YOR316C, strain cot1, stronger effect = lower value 0.983 | S. cerevisiae deletion strains, locus YPL241C, strain CIN2, stronger effect = lower value 1.05 | S. cerevisiae deletion strains, locus YPL256C, strain CLN2, stronger effect = lower value 0.978 | S. cerevisiae deletion strains, locus YPR119W, strain clb2, stronger effect = lower value 0.986 | S. cerevisiae deletion strains, locus YPR141C, strain kar3, stronger effect = lower value 0.986 | S. cerevisiae deletion strains, locus YPR163C, strain tif3, stronger effect = lower value 0.982 | S. cerevisiae deletion strains, locus YPR167C, strain met16, stronger effect = lower value 0.988 | S. cerevisiae deletion strains, strain wtn01, stronger effect = lower value 0.971 | S. cerevisiae strains, strain wild type, stronger effect = lower value 1.03

From PubChem BioAssay AID1159580 (chemical genetic matrix, 2015)
